Cycloheximide cs – counter-screen for Shiga toxin inhibitors: cycloheximide protein synthesis inhibition | cell reporter, cycloheximide protein synthesis inhibition counterscreen | max response, % | 300,000 tested, 12% active | AID 2314; in the data active means max response mostly above about 13%, no sharp cut-off; inactive means mostly below about 14%; further: read at 38.3 µM for the half of the compounds with a filed dose; 0% is about no effect
Shiga inhibitor – Shiga toxin inhibition | 290,000 tested, 9.2% active | Vero cells, Shiga toxin protein synthesis inhibition reporter | AID 2315 | inhibition, % at 38.7 µM; in the data active means inhibition mostly above about 28%, no sharp cut-off; inactive means mostly below about 43%; further: 0% is about no effect
Pf growth 48h – P. falciparum growth inhibition at 48 hours (one generation); P. falciparum luciferase growth in erythrocytes, 48 h; Potency, µM (series often up to 28.7 µM), for the others: at the top dose activity change, negative = inhibition, actives largely listed as inhibitors; 310,000 tested, 5.9% active; AID 504832; further: potency means the concentration at half of the fitted maximal effect; on the % scale 0 is the no-effect control and ±100 the full control effect
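Parasite viability was followed by luminescence of a genomically integrated firefly luciferase. Cultures held 0.1% parasitemia at 2% hematocrit (final), incubated under 5% CO2 at 37 C.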
Pf growth 96h – P. falciparum growth inhibition at 96 hours. 320,000 tested, 6.9% active. Potency, µM (top dose mostly 28.7 µM), for the others: at the highest dose activity change, negative = inhibition, actives largely listed as inhibitors. P. falciparum luciferase reporter growth, 96 h; further: potency means the concentration at half of the fitted maximal effect; on the % scale 0 is the no-effect control and ±100 the full control effect
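Infected RBCs, 2% Hct / 0.05% parasitemia final; luciferase-reporter P. falciparum; cpd 96 h, 37 C, 5% CO2; luciferase detection reagent; luminescence.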
* marks the source's active call; other numbers are inactive results; u = inconclusive; x = no result shown; [ ] = remark or other dose. Compounds with a hit are over-represented: about 21% of the library has one in this group of screens. Unless noted, the call rests on the fitted dose curve; in most records, active means well fitted inhibition curve with a large enough effect; inconclusive means small, poorly fitted or top-dose-only effect, or another doubt; inactive means no such curve, though single readings can be large or run the other way.

SMILES	Cycloheximide cs	Shiga inhibitor	Pf growth 48h	Pf growth 96h
O=C(NCc1ccccc1)c1cc(S(=O)(=O)N2CCOCC2)ccc1F	-4.9	-4.9	-22.3%	x
O=C(Nc1nccs1)c1ccccc1N=Cc1ccccc1	24.9*	47.9*	33.3%	135.7%
CC(=O)Nc1sc(N/N=C\c2ccccc2F)nc1-c1cccs1	37.6*	62.5*	u	-58.7%
CCN(CC)N=Nc1ccc(S(=O)(=O)Nc2nc(C)cc(C)n2)cc1	-4.1	-7.6	0.0%	u
CSCCC(NC(=O)c1ccccc1Br)C(=O)N1CCCC(C(F)(F)F)C1 (configuration not stated)	-2.4	12.4	-7.5%	4.4%
O=C1Nc2ccccc2/C1=C/c1cccnc1	-0.9	-8.9	-10.3%	u
COCc1cc(C)nc(SCC(=O)Nc2ccc3[nH]c(=O)[nH]c3c2)c1C#N	-1.0	27.5	14.5%	-19.3%
COc1ccc(C(=O)N(Cc2ccccc2)c2cccc(C)c2)cc1	20.9	24.5*	37.5%	9.5%
O=C(NN=C(Cc1ccccc1)Cc1ccccc1)c1ccccc1O	11.0	18.2	3.0%	u
CN(C)S(=O)(=O)c1ccc2c(c1)nc(CCC(=O)NCCc1ccc(Cl)cc1)n2C	-2.2	9.5	u	u
Cc1ccccc1-n1nc(C)c2cc(C(=O)N3CCN(S(=O)(=O)c4ccc(Cl)cc4)CC3)sc21	-3.4	-4.2	5.22µM*	1.85µM*
O=C(c1ccc(Oc2ccc([N+](=O)[O-])cc2)cc1)N1CCCCCC1	11.4	67.6	26.3%	2.7%
Cc1cccc2sc(NC(=O)CN(C)S(=O)(=O)c3cccs3)nc12	14.7	45.2*	20.4%	20.3%
CC(CNC(=O)c1ccccc1Cl)c1ccccc1 (configuration not stated)	33.6*	36.4*	49.4%	3.6%
Cc1ccc(NC(=O)C2CCN(C(=O)NC3CCCCC3)CC2)c(C)c1	-2.1	-3.1	u	u
CCCc1nc(NCCCOCC)c2nnn(Cc3ccccc3)c2n1	-3.0	x	5.3%	11.7µM*
Cc1nn(C(C)(C)C)c(OC(=O)C2CCCC2)c1S(=O)(=O)c1ccccc1	-4.4	-26.6	57.3%	10.4µM*
Cc1ccccc1N(C(=O)c1snc(C(N)=O)c1N)C(C(=O)NCC1CCCO1)c1ccc(N(C)C)cc1 (configuration not stated)	-6.7	-6.9	1.65µM*	u
COc1cc(C(=O)NC(=S)N(C)Cc2ccccc2)cc(OC)c1OC	0.4	-3.6	-15.3%	u
Cc1ccc(C)c(OCCn2cc(/C=C(/C#N)C(=O)NCC3CCCO3)c3ccccc32)c1 (configuration not stated)	-2.5	-10.6	2.08µM*	45.4%
Nc1cccnc1Oc1ccccc1F	-0.6	-3.7	-0.7%	21.0%
CC(OC(=O)c1cc(Br)ccc1O)C(=O)NC1(C#N)CCCCC1 (configuration not stated)	x	x	5.5%	4.5%
CC1(C)CC(NS(=O)(=O)c2ccc3ccccc3c2)CC(C)(C)N1	-5.8	-3.3	1.2%	u
C[C@H](NC(=O)c1ccco1)C(=O)N1CCCC1	0.9	-14.5	7.7%	16.2%
O=C(NC[C@@H](O)CO)c1c(I)c(C(=O)NC[C@@H](O)CO)c(I)c(N(CCO)C(=O)CO)c1I	x	x	4.2%[12.8 µM]	16.4%[12.8 µM]
SMILES	Cycloheximide cs	Shiga inhibitor	Pf growth 48h	Pf growth 96h
NC(=O)NC(=O)COC(=O)c1ccc2noc(-c3ccccc3)c2c1	-3.6	44.4	10.9%	10.5%
CCCCOc1ccc(NC2=NC3(CCCCC3)N=C(N)N2)cc1	5.3	-12.1	0.657µM*	8.2%
COc1ccc(C2(C)NC(=O)N(CC(=O)NC3CCCC3)C2=O)cc1OC (configuration not stated)	x	x	-19.8%	u
CCOc1ccc(-c2nc(C#N)c(N3CCOCC3)o2)cc1	1.4	13.5	x	u
CCCCCc1c(C)nc(NCc2ccccc2)[nH]c1=O	16.3	8.2	2.08µM*	x
CCC(=O)Nc1ccc2oc(-c3cccnc3)nc2c1	34.7*	47.5*	25.1%	108.2%
O=C(CCl)Nc1ccc(S(=O)(=O)Nc2nccs2)cc1	-3.7	-4.1	2.33µM*	1.47µM*
CCOc1cc(OCC)cc(C(=O)Nc2cccc(C(C)=O)c2)c1	2.1	14.4	52.9%	u
O=C(CSc1nc2ccccc2c(=O)n1-c1ccc(F)cc1)Nc1cc(S(=O)(=O)N2CCOCC2)ccc1Cl	0.6	-5.5	6.57µM*	3.7µM*
COc1ccc(NC(=O)CSc2nc3ccc(OC)cc3[nH]2)cc1	3.6	1.0	2.5%	34.1%
c1ccc(Cc2noc(CN3CCN(Cc4ccc5c(c4)OCO5)CC3)n2)cc1	-3.2	-31.1	-11.5%	-23.2%
COc1ccc(CN(C)C(=O)Cn2ccc(N)nc2=O)cc1OC	x	x	26.9%	u
CCC(=O)N1CCN(c2ccc(NC(=O)c3cccs3)cc2)CC1	14.9*	68.3*	-4.5%	13.1µM*
O=c1oc2cc(O)ccc2c2oc3cc(O)ccc3c12	13.3*	30.8*	-1.0%	-11.0%
CN1CCN(C(=O)c2cc(-c3ccco3)on2)CC1	15.1*	36.3	67.5%	7.5%
Cc1nnc(NC(=O)c2nc(S(=O)(=O)Cc3ccccc3C)ncc2Cl)s1	43.6*	51.5*	-8.7%	34.8%
CS(=O)(=O)Nc1ccccc1C(=O)OCC(=O)N1CCC(c2ccccc2)=N1	x	x	-11.0%	-20.5%
Cc1cccc([C@@H]2[C@@H]3C(=O)N(Cc4ccccc4)C(=O)[C@@H]3[C@]3(C)C(=O)N(c4ccc(C(F)(F)F)cc4)C(=O)N23)c1	-2.8	-4.6	u	-35.6%
Cc1[nH]ncc1-c1nc2ccccc2[nH]1	0.6	20.1	-11.9%	-18.3%
COC(=O)/C(=C\c1ccc2c(c1)c1ccccc1n2C)NC(=O)c1ccccc1	5.8	2.4	u	1.17µM*
CCOC(=O)C1CCCN(c2c(NCCc3ccc(C)cc3)c(=O)c2=O)C1 (configuration not stated)	0.9	-1.7	u	-24.9%
Cc1ccc(-c2nc(C=Nc3cccc(C)c3)c(O)o2)cc1	14.0	66.6	35.3%	-17.9%
Clc1ccc(-c2nc3ccccn3c2CN2CCCCC2)cc1	18.6*	40.3	u	-28.0%
O=C(CSc1nc2ccccc2o1)Nc1cc(C(F)(F)F)ccc1N1CCOCC1	-2.6	-11.9	11.7µM*	x
COC(=O)C1=C(N)N(c2ccc(F)cc2)C2=C(C(=O)CCC2)C1c1ccc2c(c1)OCO2 (configuration not stated)	-2.2	-1.6	10.4µM*	65.3%
SMILES	Cycloheximide cs	Shiga inhibitor	Pf growth 48h	Pf growth 96h
CCCC/C(O)=C1\C(=O)CC(C)(C)CC1=NCCCCCC(=O)O	1.7	-24.1	u	u
C=CCn1c(SCC(=O)c2c(N)n(C3CC3)c(=O)[nH]c2=O)nnc1-c1ccoc1C	x	x	9.28µM*	u
CC(C)OC(=O)/C(=C/c1ccc2c(c1)c1ccccc1n2C)NC(=O)c1ccccc1	20.2*	53.0*	u	u
CCC1C(=O)CC2CCN3C(=O)CCC1C23 (configuration not stated)	-4.9	14.1	x	x
Cc1ccc(NC(=O)CSCC(=O)N(CCC(C)C)c2c(N)n(Cc3ccccc3)c(=O)[nH]c2=O)cc1	x	x	u	-3.1%
Clc1cccc(OCc2nc(-c3ccncc3)no2)c1	33.8*	45.2	26.1%[5.75 µM]	119.4%
COCCOC(=O)CSc1ncccc1-c1nc2cc(C)c(C)cc2[nH]1	32.8*	71.0	117.9%	14.9%
CCc1ccc(NC(=S)N2CCCC(C(F)(F)F)C2)cc1 (configuration not stated)	16.2*	40.1	30.7%	66.3%
CC(=O)c1cccc(NC(=O)CSc2nnc(-c3ccncc3)o2)c1	x	x	14.0%	-1.0%
Cc1nc(Nc2ccccc2)[nH]c(=O)c1CCC(C)C	-1.1	-6.3	u	x

Bioassay records as filed in PubChem.
